Source: ChEMBL document CHEMBL1201862, “PubChem BioAssay data set” (2004)
Hit rate of the full screen: of about 400,000 compounds, about 2,100 (0.53%) were called active. About 14% were inconclusive and are not listed. No rule for the calls is given here. The sample as a whole holds a higher share of actives than the screen did.

The molecules below were run against Ataxin-2 (Homo sapiens) (UniProt Q99700) (assay: qHTS for Inhibitors of ATXN expression.).
Format: functional

Chain of Ataxin-2 (Homo sapiens) (Q99700 whole entry): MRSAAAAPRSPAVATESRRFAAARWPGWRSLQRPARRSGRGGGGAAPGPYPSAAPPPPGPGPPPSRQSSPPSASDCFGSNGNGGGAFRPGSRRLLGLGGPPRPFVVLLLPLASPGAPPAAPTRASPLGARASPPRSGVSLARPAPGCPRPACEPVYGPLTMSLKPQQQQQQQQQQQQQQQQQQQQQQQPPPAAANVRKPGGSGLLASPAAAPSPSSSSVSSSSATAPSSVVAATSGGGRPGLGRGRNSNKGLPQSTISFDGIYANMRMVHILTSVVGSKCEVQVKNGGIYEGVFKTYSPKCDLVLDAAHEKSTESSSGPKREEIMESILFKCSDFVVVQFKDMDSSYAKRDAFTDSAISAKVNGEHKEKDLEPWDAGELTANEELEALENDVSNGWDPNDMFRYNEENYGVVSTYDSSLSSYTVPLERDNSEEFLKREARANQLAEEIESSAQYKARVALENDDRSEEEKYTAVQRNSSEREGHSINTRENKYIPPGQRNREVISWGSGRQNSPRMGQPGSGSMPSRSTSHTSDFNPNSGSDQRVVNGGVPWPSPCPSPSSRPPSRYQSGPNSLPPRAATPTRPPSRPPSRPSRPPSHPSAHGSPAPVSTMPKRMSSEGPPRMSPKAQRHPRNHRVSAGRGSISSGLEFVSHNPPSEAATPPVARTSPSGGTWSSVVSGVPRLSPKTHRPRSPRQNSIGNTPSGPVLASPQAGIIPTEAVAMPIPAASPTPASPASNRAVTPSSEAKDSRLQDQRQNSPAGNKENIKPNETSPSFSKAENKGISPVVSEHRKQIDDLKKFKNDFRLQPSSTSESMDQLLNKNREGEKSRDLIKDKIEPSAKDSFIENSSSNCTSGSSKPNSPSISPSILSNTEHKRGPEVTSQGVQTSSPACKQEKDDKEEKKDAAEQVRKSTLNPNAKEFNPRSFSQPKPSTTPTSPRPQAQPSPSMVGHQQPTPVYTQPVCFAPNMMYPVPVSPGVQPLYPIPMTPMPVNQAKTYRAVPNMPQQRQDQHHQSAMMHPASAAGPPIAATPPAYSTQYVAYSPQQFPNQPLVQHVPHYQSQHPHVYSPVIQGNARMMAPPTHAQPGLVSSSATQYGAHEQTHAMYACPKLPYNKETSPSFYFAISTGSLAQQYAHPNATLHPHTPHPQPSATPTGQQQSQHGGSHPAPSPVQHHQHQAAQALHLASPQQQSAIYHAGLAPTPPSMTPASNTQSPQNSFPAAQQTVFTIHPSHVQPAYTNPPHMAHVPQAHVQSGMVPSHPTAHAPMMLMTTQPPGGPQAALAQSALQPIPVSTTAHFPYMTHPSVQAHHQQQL

Row | SMILES | Potency
1 | Cc1ccc(NC(=O)CCS(=O)(=O)c2ccccc2)cc1S(=O)(=O)N1CCOCC1 | inactive
2 | O=C(CCc1ccccc1)NC(=S)Nc1ccccc1Br | inactive
3 | c1ccc(-c2c(-c3ccccc3)n(Cc3ccco3)c3ncnc(NCCCn4ccnc4)c23)cc1 | 25.1 µM (active)
4 | CCc1ccc(OCCSc2nc3ccccc3n2CC(=O)N2CCCCC2)cc1 | 39.8 µM (active)
5 | CCOC(O)=C(C(C)=N)C1CC(=O)NC1=O (centres undefined) | inactive
6 | Cc1ccnn1CC(=O)N/N=C/c1c[nH]nc1-c1ccccc1 | inactive
7 | CC1CN(C(=O)c2cc3c(=O)n4ccccc4nc3n2C)CC(C)O1 (centres undefined) | inactive
8 | COCC(C)n1c(SCc2nc(O)c3ccccc3n2)nc2ccccc2c1=O (centres undefined) | inactive
9 | CC1CN(Cc2cc(=O)oc3cc(O)ccc23)CC(C)O1 (centres undefined) | inactive
10 | CC1C/C(=N\NC(=O)c2ccc([N+](=O)[O-])cc2)CC(C)(C)C1 (centres undefined) | inactive
11 | O=C(COC(=O)c1c2c(nc3ccccc13)/C(=C\c1ccco1)CC2)NC1CCCC1 | inactive
12 | CCc1ccc(S(=O)(=O)Nc2ccc(-c3nc4cccnc4s3)cc2)s1 | inactive
13 | NC(=O)C1=CC2C3C=CC2(O)C(=O)OC3O1 (centres undefined) | 16.8 µM (active)
14 | CCc1ccc2c(CN3CCc4cc(OC)c(OC)cc4C3)cc(=O)oc2c1 | inactive
15 | O=Cc1ccc(N2N=C(c3ccccc3)CC2c2ccccc2)cc1 (centres undefined) | inactive
16 | NC(Cc1ccc(C(F)(F)F)cc1)c1csc(NC(=O)Nc2ccccc2Cc2ccccc2)n1 (centres undefined) | 35.5 µM (active)
17 | CN(CC(=O)Nc1cccc(C#N)c1)Cc1ccc(Cl)cc1 | inactive
18 | NC(=O)c1cc2ccc(O)cc2o/c1=N\Cc1ccccc1 | inactive
19 | Cc1ccnc(NC(=O)c2ccccc2NC(=O)c2ccc(Cl)cc2Cl)c1 | inactive
20 | CC(=O)c1ccc(NC(=O)CCCN2C(=O)/C(=C/C(C)=C/c3ccccc3)SC2=S)cc1 | 25.1 µM (active)

Row | SMILES | Potency
21 | Cc1ccc2nc(-c3ccccc3)c(Cc3cccc(F)c3)n2c1 | 31.6 µM (active)
22 | Clc1ncccc1OCc1ccccc1 | inactive
23 | O=C1c2ccc([N+](=O)[O-])cc2C(=O)N1c1ccc(Cl)cn1 | inactive
24 | Cc1cccc(C(=O)N[C@H](C(=O)Nc2ccc(S(=O)(=O)NC3=NCCCCC3)cc2)C(C)C)c1 | inactive
25 | CC(=O)c1sc(NC(=O)CN2C(=O)C3CCCCC3C2=O)nc1-c1ccccc1 (centres undefined) | inactive
26 | COCCCn1c(=N)c(C(=O)NC2CCCCC2)cc2c(=O)n3ccccc3nc21 | inactive
27 | COc1ccccc1N=C(NS(=O)(=O)c1ccc(C)cc1)c1ccccc1 | inactive
28 | CCc1c(C)c2ccc(O)c(CN3CCCC3)c2oc1=O | inactive
29 | CCOC(=O)c1[nH]c2ccc(F)cc2c1NC(=O)CN1CCN(C/C=C/c2ccccc2)CC1 | 39.8 µM (active)
30 | NC(S)=NN=C1c2cc(OCCN3CCOCC3)ccc2-c2ccc(OCCN3CCOCC3)cc21 | 7.94 µM (active)
31 | N#CCCN(Cc1ccccc1)C(C(=O)NC1CCCCC1)c1cc2ccccc2o1 (centres undefined) | 39.8 µM (active)
32 | Cn1cc(/C=N/NC(=O)c2cc3cc(Br)ccc3o2)c2ccccc21 | inactive
33 | Cc1cccn2c(=O)c3cc(C#N)c(=O)n(CCCN4CCOCC4)c3nc12 | inactive
34 | Cc1ccccc1CNC(=O)c1ccccc1NS(C)(=O)=O | inactive
35 | Cc1nn(-c2ccccc2)c(C)c1C(=O)OCC(=O)Nc1ccccc1Cl | inactive
36 | Cc1c(C)c2cc(Cl)c(O)c(CN3CCCC(C)C3)c2oc1=O (centres undefined) | inactive
37 | O=c1c2ccccc2oc2cc(NCCCN3CCOCC3)ccc12 | inactive
38 | Clc1cccc(-c2nc(NCCCN3CCOCC3)c3ccccc3n2)c1 | inactive
39 | Cc1cc(C)n(-c2nc(NCCCN(C)C)c3c4c(sc3n2)CCCC4)n1 | 25.1 µM (active)
40 | Cc1nn2c(-c3ccc(F)cc3)ccnc2c1Cl | inactive

Row | SMILES | Potency
41 | CN(C)CCNC(=O)C1CCN(Cc2cc3ccccc3n2Cc2ccccc2)CC1 | 28.2 µM (active)
42 | CCCCN(CC)C(=O)c1nn(-c2ccc(OC)cc2)c(=O)c2c1c1ccccc1n2C | 20 µM (active)
43 | Cn1c(-c2c(N)n(-c3ccccc3)c3nc4ccccc4nc23)nc2ccccc21 | inactive
44 | Brc1ccccc1OCCCN1CCCC1 | inactive
45 | COc1ccc(/C=C/C(=O)Nc2ccc(S(=O)(=O)N3CCOCC3)cc2)c(OC)c1 | inactive
46 | O=C(CN1C(=O)c2cccc3cccc1c23)NC1CCCCC1 | inactive
47 | Cc1cccn2c(=O)c3cc(C(=O)NCC4CCCO4)c(=N)n(Cc4ccc(F)cc4)c3nc12 (centres undefined) | inactive
48 | OCCn1ccc(-c2ccccc2OCc2ccc(F)cc2)n1 | inactive
49 | CC(C)CC(=O)NC(=S)Nc1nc(-c2ccc(Cl)cc2)cs1 | inactive
50 | COc1ccc([N+](=O)[O-])cc1NC(=O)CC(c1ccccc1)c1ccccc1 | inactive
51 | CN(C)CC1CC/C(=C\c2ccc(O)cc2)C1=O (centres undefined) | 39.8 µM (active)
52 | COc1ccc(NC(=O)CSCC(=O)NCCc2ccccn2)cc1 | inactive
53 | CC(=O)Nc1ccc(C(=O)Nc2ccncc2)cc1 | inactive
54 | O=C(Nc1nc2ccccc2s1)c1cc2c(s1)-c1ccccc1OC2 | inactive
55 | COC(=O)/C=C\C(=O)Nc1cccc([N+](=O)[O-])c1 | 31.6 µM (active)
56 | CC(=O)N1Cc2cc(C(=O)NCc3cccc(F)c3)nc(-c3cccc(C4=CCCCC4)c3)c2[C@H]1CCO | 35.5 µM (active)
57 | O=C(NC1=NCCS1)c1cc(-c2ccc(-c3ccccc3)cc2)nc2ccccc12 | inactive
58 | O=S(=O)(Nc1nc2n(n1)C(c1ccc(F)cc1)C=C(c1ccc(Cl)cc1)N2)c1ccccc1 (centres undefined) | inactive
59 | CN(Cc1ccccc1)C(=O)c1ccc(CSc2nc3cccnc3n2Cc2ccccc2F)cc1 | 20 µM (active)
